This is part of a sample that, as a whole, favours compounds with a hit. Of some 83,000 tested, about 20% had one in any assay.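 Negative percent growth values reflect cell death: -40 means 40% of the cells present at the start died, and -100 means all died.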 Values without a mark were called inactive. Activity calls are given as the source filed them. The calls were made as follows: active = growth percent below 10; inactive = the rest.

Some test systems named below: HCT-15 colon; HT29 colon; SNB-75 CNS; SNB-19 CNS; U251 CNS; PC-3 prostate; SK-MEL-5 melanoma; UACC-62 melanoma; LOX IMVI melanoma; SK-MEL-28 melanoma; SK-MEL-2 melanoma; EKVX NSCLC; SN12C renal; ACHN renal; CAKI-1 renal; A498 renal; MOLT-4 leukemia; UO-31 renal; TK-10 renal; CCRF-CEM leukemia.
Test in all cases: NCI-60 one-dose screen, 48 h (100 = growth as untreated, 0 = no growth, -100 = all killed)
What all share (conditions): 10 µM unless noted

For `O=C(Nc1sc2c(c1C(=O)O)CCCC2)c1cccc(C(F)(F)F)c1`, the growth in the test with HCT-15 colon was 89.3%; with HT29 colon, 97.7%; with SNB-75 CNS, 104%; in the test with SNB-19 CNS, 100%; in the test with U251 CNS, 88.3%; with PC-3 prostate it was 90.8%. The growth is 81.2% with SK-MEL-5 melanoma; 77.5% in the test on UACC-62 melanoma; 102% in the test with LOX IMVI melanoma; 94.4% with SK-MEL-28 melanoma; 98.6% in the test on SK-MEL-2 melanoma; 93.7% in the test with EKVX NSCLC. In addition, the growth was 95.6% in the test on SN12C renal; 87.9% in the test on ACHN renal; 91.1% with CAKI-1 renal; 95.2% with A498 renal; 96.9% in the test on MOLT-4 leukemia.

On to `CC(C)[N+](C)(CCOC(COc1ccccc1)COc1ccccc1)C(C)C`, for which the growth in the test on HCT-15 colon was 100%; in the test with HT29 colon it was 73.4%; with SNB-75 CNS, 70.9%; with SNB-19 CNS, 86.2%; in the test with U251 CNS, 83.8%; in the test with PC-3 prostate it was 73.2%. In addition, the growth with SK-MEL-5 melanoma was 86.8%; with UACC-62 melanoma, 78.6%; with LOX IMVI melanoma it was 95.5%; with SK-MEL-28 melanoma, 96.6%; with SK-MEL-2 melanoma, 87.1%; in the test with EKVX NSCLC it was 79.1%. For the same compound, the growth was 88.8% in the test on UO-31 renal; 94.1% in the test with TK-10 renal; 105% with ACHN renal; 105% in the test on CAKI-1 renal; 60% in the test with A498 renal; 87.7% in the test on CCRF-CEM leukemia. For the same compound, the growth in the test with MOLT-4 leukemia is 98.2%.

Turning to `Nc1c(Cl)cc([N+](=O)[O-])cc1Br`, the growth with HCT-15 colon is 103%; in the test on HT29 colon it was 103%; in the test with SNB-75 CNS, 108%; with SNB-19 CNS, 116%; with U251 CNS, 101%; in the test with PC-3 prostate it was 96.1%. Also, the growth is 98.9% in the test on SK-MEL-5 melanoma; 102% in the test on UACC-62 melanoma; 104% in the test with LOX IMVI melanoma; 110% in the test with SK-MEL-28 melanoma; 121% in the test on SK-MEL-2 melanoma; 89.1% in the test with EKVX NSCLC. Also, the growth in the test on UO-31 renal was 90%; with TK-10 renal, 115%; with ACHN renal it was 112%; in the test with CAKI-1 renal, 85.4%; with CCRF-CEM leukemia, 104%; in the test on MOLT-4 leukemia, 105%.

As to `O=C1NC(=S)NC(=O)C1=Cc1cccc(C=C2C(=O)NC(=S)NC2=O)c1`, the growth in the test with HCT-15 colon is 105%; with HT29 colon it was 104%; in the test with SNB-75 CNS, 98.9%; in the test with SNB-19 CNS, 98.9%; in the test on U251 CNS it was 114%; in the test on PC-3 prostate, 104%. The growth was 100% in the test on SK-MEL-5 melanoma; 101% with UACC-62 melanoma; 102% with LOX IMVI melanoma; 110% in the test with SK-MEL-28 melanoma; 108% in the test with SK-MEL-2 melanoma; 99.9% with EKVX NSCLC. In addition, the growth with UO-31 renal was 91%; with TK-10 renal, 104%; with ACHN renal, 113%; in the test with CAKI-1 renal, 93.9%; with A498 renal it was 93.1%; with CCRF-CEM leukemia, 99.3%. For the same compound, the growth in the test on MOLT-4 leukemia was 102%.

As to `O=CNc1cc(Cl)cc(Cl)c1`, the growth with HCT-15 colon is 103%; in the test with HT29 colon, 101%; with SNB-75 CNS, 104%; with SNB-19 CNS, 99.7%; in the test on U251 CNS it was 102%; in the test on PC-3 prostate, 96.1%. For the same compound, the growth in the test with SK-MEL-5 melanoma was 102%; with UACC-62 melanoma it was 96.1%; in the test with LOX IMVI melanoma, 108%; with SK-MEL-28 melanoma, 103%; in the test with SK-MEL-2 melanoma it was 100%; with EKVX NSCLC, 96.7%. In addition, the growth in the test with SN12C renal was 95.9%; in the test on TK-10 renal it was 101%; in the test on CAKI-1 renal it was 92.3%; in the test on CCRF-CEM leukemia, 101%; with MOLT-4 leukemia, 97.5%.

As to `CC[N+](CC)(CCCC(C)[N+]1(Cc2ccccc2)C(C)=CC=C1C)Cc1ccccc1` (configuration not stated), the growth is 98.5% with HCT-15 colon; 44.1% with HT29 colon; 87.6% in the test on SNB-75 CNS; 92.6% in the test on SNB-19 CNS; 106% in the test with U251 CNS; 73.3% with PC-3 prostate. The growth with SK-MEL-5 melanoma was 68.7%; in the test with UACC-62 melanoma, 73%; in the test on LOX IMVI melanoma, 90.7%; in the test with SK-MEL-28 melanoma, 78.8%; in the test on SK-MEL-2 melanoma, 102%; in the test with EKVX NSCLC, 78.1%. Further, the growth was 91.2% with UO-31 renal; 93.8% in the test with TK-10 renal; 100% in the test with ACHN renal; 101% with CAKI-1 renal; 87.5% with A498 renal; 74.1% in the test with CCRF-CEM leukemia. In addition, the growth with MOLT-4 leukemia was 84%.

With `Brc1ccc(C2CC(c3cccc(Nc4ccncc4)c3)=NN2c2ccccc2)cc1` (configuration not stated), the growth was 13.5% in the test on HCT-15 colon; 4.59% (active) in the test with HT29 colon; 79.6% in the test on SNB-75 CNS; 94.3% with SNB-19 CNS; 32.1% in the test with U251 CNS; 52.4% in the test on PC-3 prostate. Further, the growth with SK-MEL-5 melanoma is 82.2%; in the test with UACC-62 melanoma, 98.6%; in the test with LOX IMVI melanoma it was 53.4%; in the test with SK-MEL-28 melanoma, 73.3%; with SK-MEL-2 melanoma it was 102%; in the test with EKVX NSCLC, 95.7%. Further, the growth in the test on UO-31 renal is 74.6%; with TK-10 renal, 94.4%; with ACHN renal it was 91.3%; in the test on CAKI-1 renal, 81.1%; with A498 renal it was 80.2%; with CCRF-CEM leukemia, 63.2%. Further, in the test with MOLT-4 leukemia, the growth is 47.3%.

Take `COc1cc2nc(Cc3ccc(C)cc3)[nH]c(=O)c2cc1OC`: the growth in the test with HCT-15 colon is 104%; in the test on HT29 colon, 107%; in the test with SNB-75 CNS, 95.6%; in the test with SNB-19 CNS it was 97.9%; in the test with U251 CNS it was 117%; in the test with PC-3 prostate, 101%. The growth in the test on SK-MEL-5 melanoma was 109%; in the test with UACC-62 melanoma, 95.1%; with LOX IMVI melanoma it was 105%; in the test on SK-MEL-28 melanoma it was 96.6%; with SK-MEL-2 melanoma, 123%; with EKVX NSCLC, 109%. Moreover, the growth is 97.5% with UO-31 renal; 292% with TK-10 renal; 110% in the test with ACHN renal; 129% in the test with CAKI-1 renal; 90.6% in the test on A498 renal; 1.89% (active) with CCRF-CEM leukemia. For the same compound, the growth in the test on MOLT-4 leukemia was 95%.

Source of the values: PubChem BioAssay (NCI).
